Our source for the outcome values is PubChem BioAssay AID493231 (Broad Institute, 2011).

Measured potencies and affinities stand elsewhere. Activity calls are given as the source filed them. The rule behind the calls is not given here.

The target in this experiment is Acyl-homoserine lactone acylase PvdQ (Pseudomonas aeruginosa (strain ATCC 15692 / DSM 22644 / CIP 104116 / JCM 14847 / LMG 12228 / 1C / PRS 101 / PAO1)) (UniProt Q9I194). Description: P. aeruginosa PvdQ acylase inhibitors, dose response, biochemical, fluorescence, plate reader and imaging, cherry-picks (AID 493231).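 Note: more negative values mean stronger inhibition of the acylase.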 Conditions: purified PvdQ acylase, fluorogenic substrate; series mostly up to 10 µM.
Sequence of Acyl-homoserine lactone acylase PvdQ (Pseudomonas aeruginosa (strain ATCC 15692 / DSM 22644 / CIP 104116 / JCM 14847 / LMG 12228 / 1C / PRS 101 / PAO1)) (Q9I194 whole entry, looked up): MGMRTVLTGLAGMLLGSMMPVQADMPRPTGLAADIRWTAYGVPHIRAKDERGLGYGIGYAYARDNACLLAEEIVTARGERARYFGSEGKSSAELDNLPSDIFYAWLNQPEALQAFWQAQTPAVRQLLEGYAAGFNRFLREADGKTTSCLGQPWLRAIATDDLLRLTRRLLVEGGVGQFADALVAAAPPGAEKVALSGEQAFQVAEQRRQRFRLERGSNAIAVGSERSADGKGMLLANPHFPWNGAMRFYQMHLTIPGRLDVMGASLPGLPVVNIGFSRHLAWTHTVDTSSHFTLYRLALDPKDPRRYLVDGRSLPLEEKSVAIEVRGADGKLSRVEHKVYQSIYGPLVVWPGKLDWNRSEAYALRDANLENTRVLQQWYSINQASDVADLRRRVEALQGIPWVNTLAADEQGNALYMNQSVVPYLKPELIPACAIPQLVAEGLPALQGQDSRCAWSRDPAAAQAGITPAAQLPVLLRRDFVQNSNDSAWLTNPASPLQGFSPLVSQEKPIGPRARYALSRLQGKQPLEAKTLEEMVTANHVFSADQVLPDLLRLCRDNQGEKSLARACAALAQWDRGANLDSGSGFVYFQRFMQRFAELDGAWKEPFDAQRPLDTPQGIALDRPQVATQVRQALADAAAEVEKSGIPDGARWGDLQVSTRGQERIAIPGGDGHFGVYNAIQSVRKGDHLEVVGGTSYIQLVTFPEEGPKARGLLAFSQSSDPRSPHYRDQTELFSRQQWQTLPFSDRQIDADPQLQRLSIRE
Consider `CN(CC1CCCN(CCc2ccc(F)cc2)C1)C(=O)CCC(F)(F)F` (stereo not drawn), for which the result was inactive. Take `CCOC(=O)CSc1nnc(-c2ccc(S(=O)(=O)N3CCC(C)CC3)cc2)o1`: the molecule was classed as inactive. On to `Cc1ccc(-c2nc(CN(C)Cc3cccc4cnccc34)c(C)o2)s1`, for which the outcome was inactive. On to `COC(=O)C(C(=O)OC)c1ncccc1[N+](=O)[O-]`, for which the molecule was called inactive. For `CC1=C(C(=O)Nc2ccccc2)C(c2coc3ccccc3c2=O)C2=C(CCCC2=O)N1` (stereo not drawn) the value was “inactive”; for `O=c1oc(-c2ccc(F)cc2)nc2ccsc12`, “inactive”. In the case of `CCN(c1ccccc1)S(=O)(=O)c1cc(C(=O)Nc2ccccc2Cl)ccc1F`, the outcome was inactive. `CCOC(=O)c1ccc(N2Cc3ccccc3C2=NC(=O)c2ccncc2)cc1`: the molecule was called inactive.

On to `CCOC(=O)c1ccc(N2CCN(c3ccccc3F)CC2)c(NC(=O)Nc2cccc(OC)c2)c1`, for which the outcome was inactive.

On to `COc1ccc(CCNC(=O)/C(C#N)=C/c2ccc(OCC(=O)NCC3CCCO3)cc2)cc1OC` (stereo not drawn), for which the outcome was inactive.

Regarding `Cn1c(=O)c2c(ncn2CC(=O)OCC(=O)NCc2ccc(Cl)cc2)n(C)c1=O`, the outcome was inactive. For the molecule `COc1ccc(OC)c(C(=O)c2oc3ccccc3c2NC(C)=O)c1`, the outcome was inactive.

On to `COC(=O)c1ccc(-c2nc3ccccc3[nH]2)cc1`, for which the molecule was classed as inactive. As to `CCSc1ccc(-c2cccc([N+](=O)[O-])c2)nn1`, the molecule was classed as inactive. For `Cc1ccc(C(=O)/C=C/Nc2cccc([N+](=O)[O-])c2)o1` the value was “inactive”; for `Cc1cc(C)cc(NC(=O)C(OC(=O)c2cccs2)c2ccccc2)c1` (stereo not drawn), “inactive”; for `Cc1ccc(Nc2nc(-c3sc(C)nc3C)cs2)cc1`, “inactive”. For `COc1ccc(CN2CCCC(C(=O)c3cccc(OC(C)C)c3)C2)cc1Cn1cccn1` (stereo not drawn) the value was “inactive”.
